Measurements from PubChem BioAssay.
Unmarked numbers belong to inactive results. Active and inactive are the calls of the source. Rule as the data show it, unless noted: active = inhibition above about 44%; inactive = the rest.

Experiments:
[1] = StAR promoter reporter inhibitors, counter-screen for LRH-1 inverse agonist project, cell-based, luminescence, high throughput (AID 651611; in the data active = inhibition above about 28%); details: StAR promoter luciferase reporter counterscreen, at 3.6 µM, hits give high values
[2] = biological target: Nuclear receptor subfamily 5 group A member 2 (Homo sapiens) (UniProt O00482); experiment: NR5A2 activity suppression in reporter cells – cell-based, luminescence, confirmation (AID 651613; in the data active = inhibition above about 42%;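 also: HEK293T cells co-transfected with LRH-1 and StAR promoter luciferase reporter; 0% = vehicle wells and 100% = parental cells lacking receptor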); details: cell-based LRH-1 luciferase reporter, inverse agonism; at 3.6 µM; hits give high values
[3] = biological target: Steroidogenic factor 1 (Homo sapiens) (UniProt Q13285); experiment: inverse agonism at SF1 nuclear receptor – cell-based, luminescence, high throughput, counter-screen for LRH-1 inverse agonist project (AID 651614); details: cell-based SF1 luciferase reporter, at 3.6 µM, hits give high values;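 also: cells cotransfected with StAR promoter reporter and SF1 expression vector; 0% = vehicle on cells with receptor and 100% = vehicle on cells lacking receptor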
[4] = compounds suppressing VP16-driven luciferase signal – cell-based, luminescence, high throughput, counter-screen for LRH-1 inverse agonist project (AID 651615; in the data active = inhibition above about 33%); details: Gal4-VP16 luciferase reporter cells, at 3.6 µM, hits give high values

Sequence of Steroidogenic factor 1 (Homo sapiens) (Q13285 whole entry, looked up, the tested form may be a part): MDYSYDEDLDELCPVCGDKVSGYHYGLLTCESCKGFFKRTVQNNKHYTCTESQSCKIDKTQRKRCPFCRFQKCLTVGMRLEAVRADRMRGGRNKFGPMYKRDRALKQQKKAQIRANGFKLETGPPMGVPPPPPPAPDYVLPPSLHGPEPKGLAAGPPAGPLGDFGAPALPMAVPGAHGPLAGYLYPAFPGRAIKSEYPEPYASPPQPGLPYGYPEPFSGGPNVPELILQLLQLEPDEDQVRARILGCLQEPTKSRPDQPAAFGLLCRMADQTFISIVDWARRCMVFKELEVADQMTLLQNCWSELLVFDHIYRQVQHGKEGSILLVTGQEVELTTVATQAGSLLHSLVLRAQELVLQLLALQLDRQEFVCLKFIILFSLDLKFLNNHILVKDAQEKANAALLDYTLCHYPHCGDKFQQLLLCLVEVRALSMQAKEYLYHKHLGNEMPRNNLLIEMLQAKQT
Sequence of Nuclear receptor subfamily 5 group A member 2 (Homo sapiens) (O00482 whole entry, looked up): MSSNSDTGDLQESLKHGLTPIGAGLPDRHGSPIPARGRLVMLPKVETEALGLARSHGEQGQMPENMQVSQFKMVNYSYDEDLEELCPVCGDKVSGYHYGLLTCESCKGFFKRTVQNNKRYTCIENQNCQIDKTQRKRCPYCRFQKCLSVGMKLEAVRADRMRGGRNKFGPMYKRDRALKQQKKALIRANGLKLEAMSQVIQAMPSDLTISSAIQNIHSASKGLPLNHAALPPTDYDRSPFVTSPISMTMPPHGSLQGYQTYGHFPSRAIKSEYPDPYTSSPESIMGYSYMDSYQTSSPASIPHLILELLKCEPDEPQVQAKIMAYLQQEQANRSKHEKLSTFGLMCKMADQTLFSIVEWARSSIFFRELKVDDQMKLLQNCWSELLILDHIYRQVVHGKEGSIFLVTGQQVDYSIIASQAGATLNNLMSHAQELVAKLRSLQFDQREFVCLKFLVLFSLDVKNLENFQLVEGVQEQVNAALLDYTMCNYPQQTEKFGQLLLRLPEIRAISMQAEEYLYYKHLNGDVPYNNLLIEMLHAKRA

Row | SMILES | inhibition [1] | inhibition [2] | inhibition [3] | inhibition [4]
1 | O=Cc1ccc(N2CCCCCC2)cc1 | 3.14% | 57.1% (active) | 56% (active) | -13.3%
2 | CCOc1ccc(NC(=O)COC(=O)C2CCC(=O)N2)c([N+](=O)[O-])c1 (stereo unspecified) | 4.31% | 50.5% (active) | 43.6% (active) | -7.9%
3 | CCc1cc(=O)oc2c(C)c(OCC(=O)NCCN3CCOCC3)ccc12 | -3.34% | 48.5% (active) | 30.7% | -8.24%
4 | CN1C(=O)NC(c2ccccc2[N+](=O)[O-])C2=C1CC(C)(C)CC2=O (stereo unspecified) | 3.55% | 19% | -6.97% | 0.8%
5 | CCN1C(=O)c2cccc3c(NC(=O)c4ccc(S(=O)(=O)N5CCOCC5)cc4)ccc1c23 | 40.3% (active) | 62% (active) | 62.7% (active) | -60.9%
6 | CC(=O)Nc1ccc(NC(=O)CSc2nnc(COc3ccccc3C)n2CC2CCCO2)cc1 (stereo unspecified) | 16.5% | 64.6% (active) | 57.3% (active) | -5.23%
7 | COc1ccc(CCNC(=O)CN2C(=O)NC3(CCCCC3C)C2=O)cc1 (stereo unspecified) | 3.33% | 66.3% (active) | 66.7% (active) | -17%
8 | COc1ccc(-c2sc(C(=O)c3ccc(Cl)cc3Cl)cc2CC(=O)O)cc1 | 17.8% | 42.2% (active) | 38% | -5.16%
9 | COc1ccc(S(=O)(=O)Nc2ccc3c(c2)n(C)c(=O)n3C)cc1F | 19.6% | 46.2% (active) | 52.1% (active) | 7.89%
